The values below come from PubChem BioAssay (Tox21).

SMILES strings stand for the structures. Where “and” joins values, the source holds several entries; their conditions need not be identical. Equal entries are not always repeated. Results filed as inconclusive are left out. Where a call stands in place of a potency, no number is given. Where a structure was tested more than once in an assay, its records may differ in their call. Calls of active or inactive are those of the source. Calls follow the shape of the dose curve; as a rule, active = well fitted inhibition curve with a large enough effect in the repeat runs; inconclusive = weak or mixed curves; inactive = no such curve, though single readings can be large or run the other way.
Also: nearly all actives have a fitted effect of over 50% in size.
Potency is read from the fitted curve at half-maximal effect.

Cytochrome P450 1A2 (Homo sapiens), sequence (P05177 whole entry, looked up): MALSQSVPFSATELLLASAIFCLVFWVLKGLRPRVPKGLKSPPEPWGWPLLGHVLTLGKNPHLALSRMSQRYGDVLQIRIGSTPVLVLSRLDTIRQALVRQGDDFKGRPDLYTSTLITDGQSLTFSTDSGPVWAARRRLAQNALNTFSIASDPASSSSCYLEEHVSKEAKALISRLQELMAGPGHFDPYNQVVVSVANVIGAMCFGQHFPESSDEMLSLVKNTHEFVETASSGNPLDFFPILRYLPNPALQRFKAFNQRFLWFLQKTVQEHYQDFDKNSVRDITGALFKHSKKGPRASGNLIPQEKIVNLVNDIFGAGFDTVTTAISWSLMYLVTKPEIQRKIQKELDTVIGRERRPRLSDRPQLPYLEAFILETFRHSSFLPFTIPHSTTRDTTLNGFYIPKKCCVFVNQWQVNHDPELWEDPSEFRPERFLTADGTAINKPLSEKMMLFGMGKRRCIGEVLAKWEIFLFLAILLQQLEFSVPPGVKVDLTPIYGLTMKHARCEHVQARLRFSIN

The target of the first assay is Cytochrome P450 2C9 (Homo sapiens) (UniProt P11712). The assay can be described thus: Cytochrome P450 Family 2 Subfamily C Member 9 (CYP2C9) small molecule antagonists: luciferase reporter qHTS assay (AID 1671198). To be noted: P450-Glo CYP2C9 enzyme assay, luciferin luminescence; series mostly up to 115 µM. In short, it runs like this: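 CYP2C9 activity was measured with a P450-Glo proluciferin substrate. Enzyme–substrate mix was held with compound for 10 min at room temperature, then NADPH regeneration solution was added for 1 h at 37C. Luciferin product was read as luminescence.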
Cytochrome P450 2C9 (Homo sapiens), sequence (P11712 whole entry, looked up): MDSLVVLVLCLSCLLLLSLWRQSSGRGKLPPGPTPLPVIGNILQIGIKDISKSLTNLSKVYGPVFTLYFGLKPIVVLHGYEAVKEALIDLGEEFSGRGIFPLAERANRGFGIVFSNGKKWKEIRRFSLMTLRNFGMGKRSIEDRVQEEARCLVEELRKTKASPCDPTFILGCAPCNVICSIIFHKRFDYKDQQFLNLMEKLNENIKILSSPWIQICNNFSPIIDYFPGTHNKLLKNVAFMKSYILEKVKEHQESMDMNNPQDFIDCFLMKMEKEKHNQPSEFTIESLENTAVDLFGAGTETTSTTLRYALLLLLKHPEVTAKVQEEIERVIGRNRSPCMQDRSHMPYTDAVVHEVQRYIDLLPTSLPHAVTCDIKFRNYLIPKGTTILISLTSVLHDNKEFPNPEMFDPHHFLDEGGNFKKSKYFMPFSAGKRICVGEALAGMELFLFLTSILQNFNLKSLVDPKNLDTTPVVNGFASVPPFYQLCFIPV
Consider `Brc1ccc(Oc2ccc(Br)cc2)cc1`, for which the Potency is 35.6 µM (active).

As to `COc1ccccc1[N+](=O)[O-]`, the Potency entry is “inactive”. `CCOC(=O)CC(=O)OCC`: the Potency result was “inactive”. For `CC(=O)OCc1ccc2c(c1)OCO2`, the Potency is 25.2 µM (active) and 35.6 µM (active). Turning to `CC(COCC(C)OC(=O)c1ccccc1)OC(=O)c1ccccc1` (stereo not drawn), the Potency was 6.28 µM (active) and 5.64 µM (active). For the compound `CCc1cccc(O)c1`, the Potency result is “inactive”. Same read-out and setting: to `CCCCC(CC)COC(=O)c1ccc(C(=O)OCC(CC)CCCC)cc1` (stereo not drawn) belongs “inactive”; to `CC(C)(CO)CO`, “inactive”; to `CO[Si](CCCNCCN)(OC)OC`, “inactive”. `CC(=O)c1nccs1`: the Potency is 32.8 µM (active) and inactive. With `CC(C)c1ccc(C(C)C)cc1`, the Potency entry is “inactive”. With `O=C(c1ccccc1)c1ccc(O)c(O)c1O`, the Potency is 40.3 µM (active) and 63.3 µM (active). Take `CCn1cc(C(=O)O)c(=O)c2cc3c(cc21)OCO3`: the activity change, negative = inhibition is 4.54% [at 23.6 µM] (inactive). With `O=[N+]([O-])c1ccccc1C(F)(F)F`, the Potency entry was “inactive”. On the same count and under the same terms, the same measure for `CC(C)(C)NC[C@H](O)COc1nsnc1N1CCOCC1`: “inactive”; for `Cc1ccncc1`: “inactive”.

The next assay has as its target Cytochrome P450 1A2 (Homo sapiens) (UniProt P05177). The assay can be described thus: Cytochrome P450 Family 1 Subfamily A Member 2 (CYP1A2) small molecule antagonists: luciferase reporter qHTS assay (AID 1671199). As to conditions: P450-Glo CYP1A2 enzyme, luciferin luminescence, 1 h; series mostly up to 115 µM. In short, it runs like this: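 Human CYP1A2 activity measured with a P450-Glo proluciferin substrate; compounds in DMSO preincubated 10 min at room temperature with enzyme-substrate mix, then NADPH regeneration system added for 1 h. Luciferin detection reagent, 20 min, luminescence read.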
(In general: A reporter such as luciferase makes a cellular process visible.)
On to `Brc1ccc(Oc2ccc(Br)cc2)cc1`, for which the Potency is 22.5 µM (active) and 20 µM (active). Still for that read-out and setting: to `CC[N+](CC)(CC(=O)Nc1c(C)cccc1C)Cc1ccccc1` belongs “inactive”; to `NC(=O)c1ncn([C@@H]2O[C@H](CO)[C@@H](O)[C@H]2O)n1`, “inactive”. Regarding `Cc1ccc([N+](=O)[O-])cc1N`, the Potency was 11.2 µM (active) and 8.94 µM (active).

`CCOC(=O)CC(=O)OCC`: the Potency entry was “inactive”.

`CC(=O)OCc1ccc2c(c1)OCO2`: the Potency was 2.01 µM (active) and 2.52 µM (active). For `CC(COCC(C)OC(=O)c1ccccc1)OC(=O)c1ccccc1` (stereo not drawn), the Potency is 9.95 µM (active) and 6.33 µM (active). Still for that read-out and setting: to `COc1ccc([C@@H]2CC(=O)c3c(O)cc(O[C@@H]4O[C@H](CO[C@@H]5O[C@@H](C)[C@H](O)[C@@H](O)[C@H]5O)[C@@H](O)[C@H](O)[C@H]4O)cc3O2)cc1OC` belongs “inactive”.

Consider `Cc1ncc(CO)c(CO)c1O`, for which the Potency result is “inactive”. `Cc1ccccc1Cl`: the Potency result was “inactive”. For `Oc1ccc(Cc2ccccc2O)cc1`, the Potency result is “inactive”. As for `Nc1nc(N)c2nc(-c3ccccc3)c(N)nc2n1`, the Potency was 36 µM (active) and 31.7 µM (active) and 24.5 µM (active).

In the case of `O=[N+]([O-])c1ccccc1C(F)(F)F`, the Potency entry is “inactive”. Turning to `COCN(COC)c1nc(N(COC)COC)nc(N(COC)COC)n1`, the Potency result is “inactive”. For `Nc1cccc(N)n1`, the Potency result is “inactive”. In the case of `Cc1ccncc1`, the Potency entry was “inactive”. Consider `CC(=O)OC[C@H]1O[C@@](COC(C)=O)(O[C@H]2O[C@H](COC(C)=O)[C@@H](OC(C)=O)[C@H](OC(C)=O)[C@H]2OC(C)=O)[C@@H](OC(C)=O)[C@@H]1OC(C)=O`, for which the Potency entry was “inactive”.
